The record followed here is the supplement of paper PMC4371806.

For the test, the system named is Escherichia coli BW25113. Kind of test: plate-normalized OD600 growth (mean of duplicates) (OD600 (normalized)); higher = more growth (less inhibition). The following applies: 10 µM. The protocol: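 E. coli BW25113 in LB (100 µl, 96-well, no shaking) was exposed to 10 µM of each compound from a ~30,000-member library and grown at 37°C for 24 h or 15°C for 48 h, in duplicate. Growth was read as OD600 and the duplicate ODs were normalized across screening plates to correct plate-to-plate variation. Hits were >3σ below the mean OD600 at 15°C and <2σ below the mean at 37°C.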

Whole data set: some 2,300 compounds, median “plate-normalized OD600 growth (mean of duplicates)” near 0.29, cut for the lowest 2% near 0.22. The entries come from a sample that favours the lowest values as a whole.

`NC1=Nc2nc(Nc3ccccc3)sc2/C(=C/c2ccc(O)cc2)N1`: the “plate-normalized OD600 growth” value reads like this: (temperature: 15°C, 48 h) 0.248; (temperature: 37°C, 24 h) 0.628.
For `C=CCn1c(CSc2ccccc2[N+](=O)[O-])n[nH]c1=S` the same measures were 0.26 and 0.606.
For `O=C(c1ccco1)N1CCC(c2ccccc2)C1` (stereo unspecified) the same measures were 0.201 and 0.642.
`Cc1ccc(N2CC(=O)N(/N=C/c3ccc(F)cc3)C2=S)cc1`: the “plate-normalized OD600 growth” value (temperature: 15°C, 48 h) came out at 0.232 and the “plate-normalized OD600 growth” value (temperature: 37°C, 24 h) turned out to be 0.63.
For `O=C(O)c1cccc(N=Cc2ccc(OCc3ccc(F)cc3)cc2)c1` the same measures were 0.225 and 0.684.
Consider `CC(=O)C1=C(Nc2ccc(C)cc2)CC(C)(O)C(C(C)=O)C1c1ccc(F)cc1` (stereo unspecified), for which the “plate-normalized OD600 growth” value turned out to be 0.208 (temperature: 15°C, 48 h) and 0.598 (temperature: 37°C, 24 h).
Take `O=C(CC1(O)C(=O)C=C(c2ccccc2)N1N=C(c1ccccc1)c1ccccc1)c1ccccc1` (stereo unspecified): the “plate-normalized OD600 growth” value (temperature: 15°C, 48 h) is 0.242 and the “plate-normalized OD600 growth” value (temperature: 37°C, 24 h) was 0.588.
In the case of `Cc1cccc(C2(c3cccc(C)c3)CC2C(=O)Nc2ccc(C#N)cc2)c1` (stereo unspecified), the “plate-normalized OD600 growth” value is, setting by setting: (temperature: 15°C, 48 h) 0.232; (temperature: 37°C, 24 h) 0.597.
The matching figures for `c1ccc(-c2cc3c(nn2)CCc2nonc2-3)cc1`: 0.27 and 0.648.
For `COc1cc(CCNC(=O)OC(C)(C)C)c([S+]([O-])CSCc2ccccc2)cc1OC` (stereo unspecified) the same measures were 0.238 and 0.613.
For `N#C/C(=C\c1ccccc1Cl)c1nc2ccccc2[nH]1` the same measures were 0.26 and 0.624.
`COc1ccc(/C=N/Nc2nnnn2-c2cccc3ccccc23)cc1OC`: the “plate-normalized OD600 growth” value came to 0.253 (temperature: 15°C, 48 h) and 0.627 (temperature: 37°C, 24 h).
For `N/C(=N\OC(=O)c1ccno1)c1ccc(C(F)(F)F)cc1` the same measures were 0.253 and 0.612.
`O/N=C\c1sccc1Oc1ccccc1`: the “plate-normalized OD600 growth” value (temperature: 15°C, 48 h) was 0.254 and the “plate-normalized OD600 growth” value (temperature: 37°C, 24 h) came out at 0.635.
For `O=c1[nH]c2cccnc2[nH]c1=O` the same measures were 0.233 and 0.617.
Take `COc1ccc(C(=O)NCC(=O)N/N=C(\C)c2cccc(N)c2)cc1OC`: the “plate-normalized OD600 growth” value by setting is: (temperature: 15°C, 48 h) 0.249; (temperature: 37°C, 24 h) 0.633.
The matching figures for `O=[N+]([O-])c1cnc(Sc2n[nH]c(-c3cccs3)n2)s1`: 0.225 and 0.607.
For `N#C/C(=C\c1ccc(OC(=O)c2cccc([N+](=O)[O-])c2)cc1)C(=O)c1ccccc1` the same measures were 0.211 and 0.634.
For `COc1cc(S(=O)(=O)N2CCN(c3c(C)cccc3C)CC2)c(OC)cc1Cl` the same measures were 0.253 and 0.617.
Regarding `Cc1ccccc1OCC(=O)Nc1cccc(N2C(=O)c3ccccc3C2=O)c1`, the “plate-normalized OD600 growth” value was 0.235 (temperature: 15°C, 48 h) and 0.661 (temperature: 37°C, 24 h).
In the case of `COc1cc(Cl)c(Cl)cc1Cl`, the “plate-normalized OD600 growth” value is, setting by setting: (temperature: 15°C, 48 h) 0.251; (temperature: 37°C, 24 h) 0.604.
On to `O=C(CSc1nc2ccccc2s1)Nc1cccn2cc(-c3ccccc3)nc12`, for which the “plate-normalized OD600 growth” value reads like this: (temperature: 15°C, 48 h) 0.263; (temperature: 37°C, 24 h) 0.614.
For `CCOC(=O)c1ccc(-n2nnnc2C(c2ccc(Cl)cc2Cl)N2CCOCC2)cc1` (stereo unspecified), the “plate-normalized OD600 growth” value came out at 0.241 (temperature: 15°C, 48 h) and 0.645 (temperature: 37°C, 24 h).
For `CCc1c(C)nc2[nH]nc(-c3ccccc3C)n2c1=O`, the “plate-normalized OD600 growth” value is, setting by setting: (temperature: 15°C, 48 h) 0.245; (temperature: 37°C, 24 h) 0.626.
With `Cc1nn(CC(=O)NNC(=O)COc2ccc(Cl)cc2Cl)c(C)c1Br`, the “plate-normalized OD600 growth” value reads like this: (temperature: 15°C, 48 h) 0.235; (temperature: 37°C, 24 h) 0.607.
`COc1ccc(/C=N/NC(=O)COc2ccc(Cl)cc2)cc1I`: the “plate-normalized OD600 growth” value (temperature: 15°C, 48 h) amounted to 0.257 and the “plate-normalized OD600 growth” value (temperature: 37°C, 24 h) is 0.62.
As to `COc1ccc(C2CC(=O)N2C2(C(=O)Nc3c(C)cccc3C)CCCCC2)cc1OC` (stereo unspecified), the “plate-normalized OD600 growth” value reads like this: (temperature: 15°C, 48 h) 0.24; (temperature: 37°C, 24 h) 0.605.
Regarding `COc1ccc(C2SCC(=O)N2CCN2CCCCC2)cc1` (stereo unspecified), the “plate-normalized OD600 growth” value amounted to 0.238 (temperature: 15°C, 48 h) and 0.618 (temperature: 37°C, 24 h).
On to `COc1cccc(C2C3=C(CC(C)(C)CC3=O)OC(N)=C2[N+](=O)[O-])c1` (stereo unspecified), for which the “plate-normalized OD600 growth” value was determined as 0.246 (temperature: 15°C, 48 h) and 0.619 (temperature: 37°C, 24 h).
For `NNC(=O)c1cnn(-c2ccc(Cl)cc2)c1C(F)(F)F` the same measures were 0.253 and 0.627.
For the compound `OCCCc1cccc(C(F)(F)F)c1`, the “plate-normalized OD600 growth” value was 0.242 (temperature: 15°C, 48 h) and 0.586 (temperature: 37°C, 24 h).
The matching figures for `COc1cc(NC(=S)N2CCN(c3ccccc3OC)CC2)c(OC)cc1Cl`: 0.231 and 0.614.
For `CS/C(N)=N\N=C/c1c(F)cccc1Cl` the same measures were 0.258 and 0.652.
For `O=C(NCc1csc(-c2cccs2)n1)C1=Cc2ccccc2OC1` the same measures were 0.243 and 0.593.
Turning to `N#Cc1cc(I)c(C#N)c(I)c1`, the “plate-normalized OD600 growth” value reads like this: (temperature: 15°C, 48 h) 0.198; (temperature: 37°C, 24 h) 0.616.
The matching figures for `CC1COCCN1c1cc(N2CCCCC2C(F)(F)F)[nH]c(=O)c1` (stereo unspecified): 0.265 and 0.635.
The matching figures for `CCOC(=O)C(=CNNS(=O)(=O)c1cc(C(F)(F)F)cc(C(F)(F)F)c1)C(=O)OCC`: 0.246 and 0.602.
For `CCOC(=O)c1cnn(-c2ccc(NS(=O)(=O)c3ccc(Cl)cc3)cc2)c1C(F)(F)F` the same measures were 0.233 and 0.609.
Consider `O=C(O)CCCN1C(=O)C(=O)C(=C(O)c2ccccc2)C1c1ccc(Br)cc1` (stereo unspecified), for which the “plate-normalized OD600 growth” value is, setting by setting: (temperature: 15°C, 48 h) 0.226; (temperature: 37°C, 24 h) 0.646.
The matching figures for `N=c1c(S(=O)(=O)c2ccccc2)c(N)c(CO)c2sc3ccccc3n12`: 0.236 and 0.601.
Consider `NC(N)=NS(=O)(=O)c1ccc(NC(=O)C2CCCCC2)cc1`, for which the “plate-normalized OD600 growth” value reads like this: (temperature: 15°C, 48 h) 0.256; (temperature: 37°C, 24 h) 0.628.
For `CCN1CCN(CCC(=O)Nc2ccccc2)CC1` the same measures were 0.228 and 0.624.
As for `COc1cc(OC)c(C2C(C#N)=C(N)Oc3n[nH]c(-c4cccnc4)c32)cc1OC` (stereo unspecified), the “plate-normalized OD600 growth” value is, setting by setting: (temperature: 15°C, 48 h) 0.244; (temperature: 37°C, 24 h) 0.612.
With `O=C(Oc1ccc(N(C(=O)c2ccccc2)S(=O)(=O)c2cccs2)cc1)c1ccccc1`, the “plate-normalized OD600 growth” value runs as follows: (temperature: 15°C, 48 h) 0.225; (temperature: 37°C, 24 h) 0.622.
For the compound `O=C(N/N=C/c1ccc(OC(=O)c2cccc(F)c2)cc1)C1=NNC(c2ccccc2)(c2ccccc2)C1`, the “plate-normalized OD600 growth” value runs as follows: (temperature: 15°C, 48 h) 0.267; (temperature: 37°C, 24 h) 0.624.
For the compound `NC(N)=NC(N)=Nc1ccccc1C(F)(F)F`, the “plate-normalized OD600 growth” value came to 0.243 (temperature: 15°C, 48 h) and 0.604 (temperature: 37°C, 24 h).
On to `C/C(CC(=O)Nc1ccc(N(C)C)cc1)=N\NC(=O)COc1ccc(C)cc1`, for which the “plate-normalized OD600 growth” value amounted to 0.236 (temperature: 15°C, 48 h) and 0.627 (temperature: 37°C, 24 h).
On to `O=[N+]([O-])c1ccc(-c2ncn[nH]2)cc1`, for which the “plate-normalized OD600 growth” value reads like this: (temperature: 15°C, 48 h) 0.209; (temperature: 37°C, 24 h) 0.607.
Regarding `CN(C)N=Nc1ccc(S(=O)(=O)NC(=O)Cc2ccccc2)cc1`, the “plate-normalized OD600 growth” value came out at 0.24 (temperature: 15°C, 48 h) and 0.612 (temperature: 37°C, 24 h).
Consider `Cc1cc(C)c(C(=O)CSc2nc3ccccc3[nH]2)c(C)c1`, for which the “plate-normalized OD600 growth” value by setting is: (temperature: 15°C, 48 h) 0.213; (temperature: 37°C, 24 h) 0.626.
For the compound `CC(C)c1ncc(C(O)c2cccc3ccccc23)n1C` (stereo unspecified), the “plate-normalized OD600 growth” value reads like this: (temperature: 15°C, 48 h) 0.249; (temperature: 37°C, 24 h) 0.63.
For `CCOC(=O)c1ccc(-c2ccc(/C=C(\C#N)C(=O)NC3CCCCC3)o2)cc1` the same measures were 0.241 and 0.604.
The matching figures for `Cc1cc(=O)n2c(-c3ccc(Cl)cc3)csc2n1`: 0.239 and 0.607.
As for `NC(N)=Nc1nc(-c2cc(Cl)sc2Cl)cs1`, the “plate-normalized OD600 growth” value (temperature: 15°C, 48 h) turned out to be 0.242 and the “plate-normalized OD600 growth” value (temperature: 37°C, 24 h) was 0.607.
The matching figures for `C/C(=N/NC(=O)COc1cccc(Cl)c1)c1ccc(Cl)cc1`: 0.248 and 0.631.
With `O=C1CCc2cccc3cccc1c23`, the “plate-normalized OD600 growth” value turned out to be 0.235 (temperature: 15°C, 48 h) and 0.604 (temperature: 37°C, 24 h).
With `Cc1cc(=O)oc2n[nH]c(-c3ccccc3)c12`, the “plate-normalized OD600 growth” value was 0.258 (temperature: 15°C, 48 h) and 0.64 (temperature: 37°C, 24 h).
As to `CC(Oc1ccccc1)C(=O)Nc1ccc(Cl)cc1` (stereo unspecified), the “plate-normalized OD600 growth” value stood at 0.222 (temperature: 15°C, 48 h) and 0.64 (temperature: 37°C, 24 h).
